An excerpt weighted towards active compounds, which were near 6.6% of everything screened.
KB-V1 cytotox: kills drug-selected multidrug resistant KB-V1 cells. AID 1347076. 400,000 compounds, 3.4% hits. Potency, µM (doses to about 46.1 µM), hits mostly cytotoxic. KB-V1 MDR cells viability, CellTiter-Glo, 72 h; note: % is set by controls: 0 for no effect and ±100 for the full control effect; nearly all actives have a fitted effect of over 60% in size
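qHTS viability screen in drug-selected KB-V1 MDR cells: 72 h compound treatment at 37 degrees C, ATP luminescence end point.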
PTAP TSG101 blk: blocks PTAP/TSG101 interaction to inhibit HIV-1 budding; AID 493005; 340,000 tested, under 10 active; Potency, µM (titrated, usually from 115 µM), without a hit: at the top dose activity change, negative = inhibition, usual class: inhibitors; Fluorescence polarization, FITC-PTAP peptide / Tsg101 binding; Q99816; active = well fitted inhibition curve with a large enough effect in the main read-out, with a control signal flat, not every such curve was filed as active; inconclusive = small, poorly fitted or top-dose-only effect, or effect the other way, or a change in a side signal; inactive = no such curve, though single readings can be large or run the other way; note: % of control where 0% means no effect
Target sequence (Q99816 whole entry, looked up): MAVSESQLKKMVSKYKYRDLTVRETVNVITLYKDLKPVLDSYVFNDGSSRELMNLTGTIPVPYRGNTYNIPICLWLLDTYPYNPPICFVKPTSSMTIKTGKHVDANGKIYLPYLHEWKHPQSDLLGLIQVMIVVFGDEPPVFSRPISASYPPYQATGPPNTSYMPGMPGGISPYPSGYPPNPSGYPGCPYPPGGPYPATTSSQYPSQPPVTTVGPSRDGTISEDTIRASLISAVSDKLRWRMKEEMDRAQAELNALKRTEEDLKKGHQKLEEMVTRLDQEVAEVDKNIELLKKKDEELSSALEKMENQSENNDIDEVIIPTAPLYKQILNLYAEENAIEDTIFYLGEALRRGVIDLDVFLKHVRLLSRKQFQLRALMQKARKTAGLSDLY
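Steps: Tsg101 binding domain dispensed (10 uM final), compounds pinned in DMSO, FITC-labeled PTAP-motif peptide added (50 nM final); after 20 min binding at room temperature, polarization measured.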
SW480 rereplic: induces DNA re-replication in SW480 colon adenocarcinoma cells | SW480 DNA re-replication, Hoechst DNA content imaging, 48 h | Potency, µM (series often up to 46.1 µM), without a hit: top-dose re-replication activation, actives largely listed as activators | 340,000 compounds, 1.8% hits | AID 624297; note: % of control where 0% means no effect; nearly all actives have a fitted effect of over 55% in size
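Per well, 250 cells were exposed to pinned compound for 48 hr. Nuclear DNA was visualised with Hoechst (40 min, 37 C) and total object intensity recorded by fluorescence scanning.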
KB-3-1 cytotox: KB-3-1 parental cell cytotoxicity. KB-3-1 viability, CellTiter-Glo ATP luminescence, 72 h. Potency, µM (doses to about 46.1 µM), most hits filed as cytotoxic. 400,000 compounds, 1.4% hits. AID 1347075; note: % is set by controls: 0 for no effect and ±100 for the full control effect; nearly all actives have a fitted effect of over 60% in size
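Cells are dispensed, compounds pinned in, plates held at 37 °C for 72 h, then CellTiter-Glo is added and luminescence read after 10 minutes. Cell line: parental KB-3-1 in phenol-red-free DMEM, 10% FBS.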
MCF10A rerep: DNA re-replication induction in MCF 10a cells; MCF 10A DNA re-replication, Hoechst nuclear intensity, 48 h; 350,000 compounds, 2.9% hits; Potency, µM (titrated, usually from 46.1 µM), inactives show at the highest dose activity, positive = re-replication, actives largely listed as activators; note: % of control where 0% means no effect; nearly all actives have a fitted effect of over 50% in size
RGS4 inhibitor: inhibitors of human regulator of G protein signaling 4; P49798; Transcreener GDP fluorescence polarization, RGS4-accelerated GTP hydrolysis; Potency, µM (titrated, usually from 114 µM), for inactives: at the highest dose activity change, negative = inhibition, most hits filed as inhibitors; 390,000 compounds, 0.039% hits; AID 504845; note: % is set by controls: 0 for no effect and ±100 for the full control effect; nearly all actives have a fitted effect of over 75% in size
Target sequence (P49798 whole entry, looked up): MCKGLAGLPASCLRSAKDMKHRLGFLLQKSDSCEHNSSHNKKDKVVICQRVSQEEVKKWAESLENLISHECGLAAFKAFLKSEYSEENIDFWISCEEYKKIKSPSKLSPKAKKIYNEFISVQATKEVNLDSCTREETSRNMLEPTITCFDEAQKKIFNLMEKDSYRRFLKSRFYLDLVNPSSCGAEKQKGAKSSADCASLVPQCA
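MLSMR compounds (23 nl, pin-transferred) preincubated 10 min at room temperature with a 500nM (2x) first reagent, then RGS4 at 900nM (2x) plus Transcreener GDP mix added; fluorescence polarization (620/688 nm) read before and after 90 min at 30 °C.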
Numbers without * were called inactive; i = inactive; ? = inconclusive; / = no result shown; [ ] = remark or other dose. Unless noted, calls come from the whole dose curve; as a rule, active = well fitted curve in the direction sought with a large enough effect; inconclusive = small, poorly fitted or top-dose-only effect, or another doubt; inactive = no such curve, though single readings can be large; an effect the other way counts as inactive or inconclusive. Potency is the fitted concentration of half-maximal effect.

SMILES	KB-V1 cytotox	PTAP TSG101 blk	SW480 rereplic	KB-3-1 cytotox	MCF10A rerep	RGS4 inhibitor
CCOC(=O)c1c(C)[nH]c(C(=O)CN2C(=O)NC3(CCCC3)C2=O)c1C	i	-7.1%	-3.7%	i	1.9%	4.1%
COc1ccc(-c2noc(N3CCC(C(=O)N4CCN(c5cccc(OC)c5)CC4)CC3)n2)cc1	/	/	/	/	/	-8.7%
O=C(Nc1cccc2cccnc12)OCc1ccccc1	/	/	/	/	/	22.0%
COc1ccc(C2=Nc3ccccc3N(C(=O)c3ccc4ncccc4c3)C2C(=O)NC(C)(C)C)cc1 (centres undefined)	?	/	/	i	/	/
COc1ccc([N+](=O)[O-])cc1NC(=O)Nc1ccc(OC)c(OC)c1	?	-8.3%	-1.0%	i	18.4%	-0.3%
O=S1(=O)C=C(Sc2nc3ccccc3s2)c2ccccc21	?	-3.7%	?	2.31µM*	2.91µM*	?
CCCN1CCN(CCCNC(=O)c2c(C)nn(-c3ccc(F)cc3)c2-n2cccc2)CC1	?	/	/	i	/	-16.7%
CC(=O)Nc1cccc(-c2ccnc3c2CC(C)(C(=O)NCC2CC2)O3)c1 (centres undefined)	i	/	/	11.6µM*	/	/
O=c1cc(O)c2sc(Nc3ccc(Cl)c(F)c3)nc2[nH]1	i	-10.0%	?	13µM*	18.2%	?
Cc1cccn2c(=O)c3cc(S(=O)(=O)c4ccc(Br)cc4)c(=N)n(C4CCCC4)c3nc12	i	-22.8%	-24.7%	i	9.5%	17.1%
O=C(NCc1ccc(F)cc1)c1cccc(S(=O)(=O)N2CCOCC2)c1	i	-0.9%	5.9%	i	3.8%	12.0%
OC(CN(c1ccccc1)c1ccccc1)Cn1cnc2ccccc21 (centres undefined)	18.4µM*	-1.0%	-1.6%	?	6.4%	6.3%
O=C(NC(=S)Nc1ccc(S(=O)(=O)N2CCCCC2)cc1)c1cccs1	3.26µM*	-4.5%	12.5%	?	6.8%	-30.5%
COC(=O)c1ccc(NC(=O)COc2ccc(N(C)S(=O)(=O)c3ccc(C)cc3)cc2)cc1	/	-1.1%	-5.0%	/	18.4µM*	14.1%
Cc1[nH]c(C)c(C(=O)/C=C/c2ccc([N+](=O)[O-])cc2)c1C	i	-2.9%	?	?	11.6µM*	?
CCOc1ccccc1NC(=O)c1ccccc1N(C)S(=O)(=O)c1ccc(C)cc1	11.6µM*	0.6%	0.6%	?	6.2%	-21.1%
CC(=NNC(=S)N1CCN(c2ccccn2)CC1)c1ccccn1	7.31µM*	1.1%	?	i	0.1%	?
CCOc1ccc(-n2cc(-c3ccccc3)c3c(NCCc4ccccc4)ncnc32)cc1	/	/	/	/	/	-3.6%
O=C(CC1C(=O)NCCN1Cc1cccc(Oc2ccccc2)c1)NCCc1cnccn1 (centres undefined)	i	-8.7%	3.26µM*	i	3.6%	-11.7%
N#Cc1c(N)n(CCNC(=O)c2ccc(Cl)cc2)c2nc3ccccc3nc12	i	1.3%	?	i	18.4µM*	-14.0%[11.4 µM]
COc1ccc(C(C)NC(=O)c2ccc(Br)cc2)cc1OC (centres undefined)	16.4µM*	-2.8%	-35.7%	i	10.2%	-5.5%
CCCNc1nc(Nc2ccc(C)cc2)nc(N2CCCC2)n1	4.11µM*	-2.3%	7.5%	?	?	9.2%
CCCOc1ccc(C2C(=O)N(C3CCCCCC3)CC(=O)N2CCC)cc1OC (centres undefined)	/	/	/	/	/	13.7%
Cc1ccc(NC(=O)C2=C(C(=O)O)CCCC2)cc1Br	i	-1.8%	8.2µM*	i	4.9%	-17.1%
Cc1ccccc1Nc1nnc(-c2ccc(C)c(S(=O)(=O)N3CCCCC3)c2)c2ccccc12	i	/	/	i	/	8.0%
SMILES	KB-V1 cytotox	PTAP TSG101 blk	SW480 rereplic	KB-3-1 cytotox	MCF10A rerep	RGS4 inhibitor
COc1cccc(C(=O)C2CN(c3ccccc3)CC2c2ccc(Cl)cc2)c1 (centres undefined)	16.4µM*	-8.0%	?	i	25.9%	12.8%
COc1cc(NC2CCCCC2O)c2nc(-c3ccc(Cl)cc3)ccc2c1 (centres undefined)	?	-0.8%	13µM*	?	13µM*	15.5%
CC(=O)Oc1ccccc1N(C(C)=O)S(=O)(=O)c1ccc2ccccc2c1	i	2.0%	-2.9%	i	-5.0%	-45.4%
COc1ccc(Cl)cc1Cn1c(C)c(C(=O)NCc2ccc(F)cc2)sc1=O	14.6µM*	/	/	?	/	/
COc1cccc(/C=C/C(=O)c2ccc(NS(=O)(=O)c3ccc(C)cc3)cc2)c1	?	-1.5%	?	i	5.8µM*	3.2%
Cc1cccc(Cn2cc(/C=C/[N+](=O)[O-])c3ccccc32)c1	i	1.3%	?	?	20.6µM*	?
COc1ccc(N2CCN(S(=O)(=O)c3ccc(OC)c(-c4noc(C)n4)c3)CC2)cc1	/	/	/	/	/	-23.9%
O=C(NCc1ccccc1)c1cnc(N2CCCCC2)c2ccccc12	?	/	/	i	/	-1.0%
O=C(CSc1nc2ccccc2c(=O)n1-c1ccccc1)N1CCCc2ccccc21	?	-2.1%	4.7%	i	24.0%	-12.6%
Cc1ccc(S(=O)(=O)N2CCN(c3nc(-c4cccs4)nc4c3ncn4COC(=O)C(C)(C)C)CC2)cc1	/	/	/	/	/	16.2%
CC(CC(=O)Nc1ccc2c(c1)OCCO2)c1ccccc1 (centres undefined)	i	-0.2%	-2.3%	i	-6.5%	21.1%
O=C(CCCn1c(=S)[nH]c2cc3c(cc2c1=O)OCO3)N1CCN(c2ccccc2F)CC1	16.4µM*	0.7%	?	i	21.9%	-22.7%
O=C(CSc1nnc(-c2cccs2)n1-c1ccccc1)N1CCCc2ccccc21	16.4µM*	-5.8%	15.6%	i	?	-10.8%
Cc1ccc(NC(=O)CC2Nc3ccccc3NC2=O)cc1Cl (centres undefined)	i	1.8%	16.4µM*	?	2.59µM*	-14.6%
CC(=O)N[C@@H]1C(O[C@H]2O[C@H](C(=O)O)C(O)[C@H](O)[C@H]2O)[C@H](O)[C@@H](CO)O[C@H]1O[C@@H]1C(C(=O)O)O[C@@H](O[C@H]2[C@H](O)[C@@H](CO)OC(O)[C@@H]2NC(C)=O)[C@H](O)[C@H]1O (some centres undefined)	/	/	1.8%	/	-0.5%	/
COC(=O)c1ccc(NC(=S)NC(=O)c2c(Cl)cnn2C)cc1	i	4.6%	-4.5%	i	1.0%	-34.8%
CN1CCN(S(=O)(=O)c2ccc(Nc3ccc(F)cc3)c([N+](=O)[O-])c2)CC1	?	-7.5%	29.1µM*	i	?	8.0%
N#Cc1c(NC(=O)c2cccnc2)sc2c1CCC2	5.8µM*	-1.7%	16.4µM*	9.2µM*	5.8µM*	-32.6%
CN(C)c1ccc(/C=C/C(=O)c2ccc(O)cc2)cc1	i	?	18.4µM*	?	?	6.5%
